Active and inactive are the calls of the source.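 How the source made its calls: active means at least 20% inhibition of 6-phosphogluconate dehydrogenase activity; inactive means the rest.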
Target: 6-phosphogluconate dehydrogenase, decarboxylating (Homo sapiens) (UniProt P52209)
Test: 6PGD enzyme inhibitors, primary screen, biochemical, human, recombinant enzyme, NADPH absorbance (AID 1159550)
Conditions: recombinant 6PGD, NADPH absorbance 341 nm; at 10 µM; stronger effect = higher value

Sequence of 6-phosphogluconate dehydrogenase, decarboxylating (Homo sapiens) (P52209 whole entry, looked up): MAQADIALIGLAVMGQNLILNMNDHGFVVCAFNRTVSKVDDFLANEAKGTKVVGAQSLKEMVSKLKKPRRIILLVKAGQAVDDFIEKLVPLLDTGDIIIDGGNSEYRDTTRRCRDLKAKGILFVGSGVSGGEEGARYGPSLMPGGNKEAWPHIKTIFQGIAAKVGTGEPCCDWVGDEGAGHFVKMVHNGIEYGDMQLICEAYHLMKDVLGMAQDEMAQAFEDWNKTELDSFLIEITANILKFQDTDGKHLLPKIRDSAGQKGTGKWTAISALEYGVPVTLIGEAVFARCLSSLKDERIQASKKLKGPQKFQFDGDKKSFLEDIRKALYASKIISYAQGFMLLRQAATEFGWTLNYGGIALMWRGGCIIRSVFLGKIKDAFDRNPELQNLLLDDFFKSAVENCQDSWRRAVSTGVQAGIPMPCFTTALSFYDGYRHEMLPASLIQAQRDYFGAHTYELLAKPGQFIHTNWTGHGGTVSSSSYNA

Structure (SMILES) | inhibition
CNC(=O)O/N=C/C(C)(C)SC | -1.92% (inactive)
C[C@@H]1OC(O[C@H]2CC[C@]3(C=O)[C@H]4CC[C@]5(C)C(C6=CC(=O)OC6)CC[C@]5(O)[C@@H]4CC[C@]3(O)C2)[C@H](O)[C@H](O)[C@H]1O (some centres not stated) | 2.25% (inactive)
CO[C@H]1[C@H](O)[C@H](O[C@H]2CC[C@@]3(C=O)[C@H](CC[C@@H]4[C@@H]3CC[C@]3(C)[C@@H](C5=CC(=O)OC5)CC[C@]43O)C2)O[C@@H](C)[C@@H]1O | -22% (inactive)
Cc1c(O)c(C(=O)CC(C)C)c2oc3c(C(=O)CC(C)C)c(O)c(C)c(O)c3c2c1O | 0.288% (inactive)
NCC(CC(=O)O)c1ccc(Cl)s1 (configuration not stated) | -3.23% (inactive)
OC1C[C@H]2CCC[C@@H](C1)N2Cc1ccccc1 (some centres not stated) | 1.32% (inactive)
CC1(C)[C@H](O)CC(=O)[C@@]2(C)[C@@H]1CC(=O)[C@]1(C)[C@H]2CC[C@@]2(C)[C@H](c3ccoc3)OC(=O)[C@H]3O[C@]321 | 8.09% (inactive)
